The text below walks through data of PubChem BioAssay (NCI).

Some test systems named below: SK-MEL-2 melanoma; EKVX NSCLC; SN12C renal; UO-31 renal; TK-10 renal; ACHN renal; CAKI-1 renal; A498 renal; CCRF-CEM leukemia; MOLT-4 leukemia; SR leukemia; OVCAR-8 ovarian; OVCAR-5 ovarian; OVCAR-4 ovarian; SK-OV-3 ovarian; IGROV1 ovarian; OVCAR-3 ovarian; HS 578T breast; NCI/ADR-RES ovarian; RPMI-8226 leukemia.
What all share (test): NCI-60 one-dose screen, 48 h (100 = growth as untreated, 0 = no growth, -100 = all killed)
Common to all, as to settings: 10 µM unless noted

SMILES strings stand for the structures. This is part of a sample that, as a whole, favours compounds with a hit. Of some 83,000 tested, about 20% had one in any assay.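 Compound tested at a single concentration for 48 hours in 96-well plates; a percent growth value below 10 was scored as active.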 Values without a mark were called inactive. Activity calls are given as the source filed them.

On to `CCOC(CNCc1cc(C)c2[nH]c3ccccc3c2c1C)OCC`, for which the growth was 62.2% in the experiment with SK-MEL-2 melanoma; 90% with EKVX NSCLC; 69.7% in the experiment with SN12C renal; 45.1% in the experiment with UO-31 renal; 77.3% in the experiment on TK-10 renal; 88.3% in the experiment with ACHN renal. Further, the growth in the experiment with CAKI-1 renal is 71.4%; in the experiment with A498 renal, 39.8%; in the experiment with CCRF-CEM leukemia, 77.5%; with MOLT-4 leukemia, 62.5%; with SR leukemia, 77.4%; in the experiment with OVCAR-8 ovarian, 89.5%. Also, the growth with OVCAR-5 ovarian was 99.3%; with OVCAR-4 ovarian, 58.7%; in the experiment with SK-OV-3 ovarian, 93.1%; in the experiment on IGROV1 ovarian it was 83.9%; with OVCAR-3 ovarian it was 83.9%; with HS 578T breast it was 84.6%. The growth with NCI/ADR-RES ovarian is 77.2%.
Take `CC(=O)Nc1c(Cl)cc2c(c1Cl)Cc1ccccc1-2`: the growth with SK-MEL-2 melanoma was 93.8%; in the experiment with EKVX NSCLC, 64.3%; with SN12C renal, 90.9%; in the experiment on UO-31 renal it was 69.2%; in the experiment with TK-10 renal, 115%; with ACHN renal it was 100%. Also, the growth with CAKI-1 renal was 86.1%; in the experiment on A498 renal it was 93.7%; in the experiment with CCRF-CEM leukemia it was 102%; in the experiment on MOLT-4 leukemia, 93%; with SR leukemia, 101%; with OVCAR-8 ovarian, 102%. In addition, the growth was 85.4% in the experiment on OVCAR-5 ovarian; 100% in the experiment with OVCAR-4 ovarian; 113% in the experiment with SK-OV-3 ovarian; 93% in the experiment with IGROV1 ovarian; 105% in the experiment on OVCAR-3 ovarian; 114% in the experiment on HS 578T breast. Moreover, the growth in the experiment on NCI/ADR-RES ovarian is 103%.
Turning to `Nc1ccc(N=Nc2ccccc2)cc1[N+](=O)[O-]`, the growth with SK-MEL-2 melanoma is 87.2%; in the experiment on EKVX NSCLC, 75.2%; with SN12C renal, 84.6%; in the experiment with UO-31 renal, 45.9%; in the experiment with TK-10 renal, 82.8%; in the experiment on ACHN renal, 89.9%. In addition, the growth with CAKI-1 renal was 66%; with A498 renal it was 109%; with CCRF-CEM leukemia it was 97.7%; with MOLT-4 leukemia it was 74.1%; in the experiment with SR leukemia it was 93.2%; in the experiment with OVCAR-8 ovarian it was 94.7%. Besides, the growth is 110% with OVCAR-5 ovarian; 71.5% in the experiment on OVCAR-4 ovarian; 97.9% with SK-OV-3 ovarian; 62.9% in the experiment on IGROV1 ovarian; 102% in the experiment on OVCAR-3 ovarian; 139% in the experiment on HS 578T breast. The growth in the experiment on NCI/ADR-RES ovarian was 95.9%.
As for `O=C1N=C(N2CCOCC2)S/C1=C\c1cn(-c2ccccc2)nc1-c1ccccc1`, the growth in the experiment on SK-MEL-2 melanoma was 81.7%; with EKVX NSCLC, 90%; in the experiment on SN12C renal, 92.4%; in the experiment on UO-31 renal, 44.3%; with TK-10 renal it was 57.1%; in the experiment on ACHN renal it was 58.9%. The growth was 93.9% with CAKI-1 renal; 48% in the experiment on A498 renal; 92.4% in the experiment on CCRF-CEM leukemia; 116% with MOLT-4 leukemia; 71.5% with SR leukemia; 69.9% in the experiment on OVCAR-8 ovarian. The growth in the experiment on OVCAR-5 ovarian is 109%; in the experiment with OVCAR-4 ovarian, 25.1%; in the experiment with SK-OV-3 ovarian, 83.3%; in the experiment with IGROV1 ovarian, 79.9%; in the experiment on OVCAR-3 ovarian it was 58%; in the experiment on HS 578T breast it was 57.4%.
On to `O=C1NC(=S)S/C1=C\c1cc(Br)ccc1O`, for which the growth in the experiment on SK-MEL-2 melanoma was 100%; with EKVX NSCLC, 107%; in the experiment with SN12C renal it was 102%; with UO-31 renal it was 67.6%; in the experiment on TK-10 renal it was 107%; with ACHN renal, 93.5%. Besides, the growth is 99.5% with CAKI-1 renal; 76% with A498 renal; 79.2% in the experiment on CCRF-CEM leukemia; 107% in the experiment on MOLT-4 leukemia; 95.7% in the experiment with SR leukemia; 103% in the experiment with OVCAR-8 ovarian. Also, the growth is 91.6% with OVCAR-5 ovarian; 115% in the experiment with OVCAR-4 ovarian; 91.3% with SK-OV-3 ovarian; 110% in the experiment with IGROV1 ovarian; 103% in the experiment with OVCAR-3 ovarian; 102% in the experiment with NCI/ADR-RES ovarian.
Turning to `C(=C1c2ccccc2-c2ccccc21)c1ccccn1`, the growth with SK-MEL-2 melanoma was 54.2%; in the experiment on EKVX NSCLC it was 70.6%; in the experiment on SN12C renal it was 80.3%; with UO-31 renal, 79.6%; in the experiment on TK-10 renal it was 91.7%; with ACHN renal, 96.5%. The growth was 52% with CAKI-1 renal; 97.8% in the experiment on A498 renal; 85.5% in the experiment on CCRF-CEM leukemia; 67.3% with MOLT-4 leukemia; 22.6% with SR leukemia; 93.4% in the experiment on OVCAR-8 ovarian. Besides, the growth is 87.3% in the experiment with OVCAR-5 ovarian; 70.7% in the experiment with OVCAR-4 ovarian; 95.5% in the experiment with SK-OV-3 ovarian; 74.1% with IGROV1 ovarian; 65.4% in the experiment on HS 578T breast; 31.1% in the experiment on NCI/ADR-RES ovarian.
With `CCCCCN1C(=O)CCC1=O`, the growth in the experiment with SK-MEL-2 melanoma is 103%; in the experiment on EKVX NSCLC, 98.9%; in the experiment with SN12C renal, 101%; in the experiment on UO-31 renal, 85.8%; in the experiment on TK-10 renal, 106%; in the experiment on ACHN renal, 104%. Also, the growth with CAKI-1 renal is 91.8%; with A498 renal it was 106%; in the experiment with CCRF-CEM leukemia it was -52.3% (active); in the experiment on MOLT-4 leukemia, 110%; in the experiment on SR leukemia, 107%; in the experiment on OVCAR-8 ovarian, 94.4%. Besides, the growth in the experiment on OVCAR-5 ovarian is 98.2%; in the experiment on OVCAR-4 ovarian it was 114%; in the experiment with SK-OV-3 ovarian, 110%; in the experiment with IGROV1 ovarian, 110%; with OVCAR-3 ovarian, 103%.
`CCSc1ncc(Br)c(Sc2nc(N)nc3nc[nH]c23)n1`: the growth with SK-MEL-2 melanoma was 73.1%; with EKVX NSCLC it was 36.7%; in the experiment with SN12C renal, 80.9%; in the experiment with UO-31 renal it was 70%; in the experiment on TK-10 renal, 72.7%; with ACHN renal it was 77.6%. Besides, the growth was 57.7% with CAKI-1 renal; 95.9% with A498 renal; 12.5% with CCRF-CEM leukemia; 3.06% (active) in the experiment with MOLT-4 leukemia; 19.4% in the experiment with SR leukemia; 26.1% in the experiment on RPMI-8226 leukemia. The growth with OVCAR-5 ovarian was 72.3%; in the experiment on OVCAR-4 ovarian, 58.4%; in the experiment on SK-OV-3 ovarian, 18.5%; with IGROV1 ovarian, 89.4%; in the experiment on OVCAR-3 ovarian, 75.2%; in the experiment on HS 578T breast, 89.9%. In addition, the growth in the experiment with NCI/ADR-RES ovarian was 33.4%.
For `CCOC(=O)c1sc(NC(=O)COc2cccc(/C=C3\CCc4cc(OC)ccc4C3=O)c2)nc1C`, the growth in the experiment on SK-MEL-2 melanoma is 42.6%; in the experiment on EKVX NSCLC it was 82.9%; in the experiment on SN12C renal, 48.9%; in the experiment with UO-31 renal, 14%; in the experiment with TK-10 renal it was 89.3%; in the experiment with ACHN renal, 85.7%. Moreover, the growth is 60.2% in the experiment on CAKI-1 renal; 85.8% in the experiment on A498 renal; -17.2% (active) with CCRF-CEM leukemia; 7.22% (active) with MOLT-4 leukemia; -19.4% (active) in the experiment on SR leukemia; 12.6% in the experiment on RPMI-8226 leukemia. Moreover, the growth with OVCAR-8 ovarian was 73%; in the experiment with OVCAR-5 ovarian, 98%; with SK-OV-3 ovarian it was 99%; in the experiment with HS 578T breast, 91.7%; with NCI/ADR-RES ovarian, 47.7%.
In the case of `O=c1ccn(C2CC=C(CO)O2)c(=O)[nH]1` (configuration not stated), the growth in the experiment with SK-MEL-2 melanoma was 105%; in the experiment on EKVX NSCLC, 105%; with SN12C renal, 92.1%; in the experiment with UO-31 renal, 110%; with TK-10 renal it was 100%; with ACHN renal, 109%. The growth in the experiment with CAKI-1 renal is 63.1%; in the experiment with A498 renal, 101%; in the experiment with CCRF-CEM leukemia, 90.4%; with MOLT-4 leukemia, 101%; with RPMI-8226 leukemia it was 84.5%; in the experiment with OVCAR-8 ovarian, 103%. The growth is 102% in the experiment on OVCAR-5 ovarian; 110% in the experiment on OVCAR-4 ovarian; 102% in the experiment on SK-OV-3 ovarian; 86.2% with IGROV1 ovarian; 107% in the experiment on OVCAR-3 ovarian; 112% in the experiment on HS 578T breast. The growth in the experiment with NCI/ADR-RES ovarian is 116%.
Turning to `N/C(=N\c1nc2ccccc2s1)NC(=O)Nc1ccccc1Cl`, the growth with SK-MEL-2 melanoma is 18.8%; in the experiment on EKVX NSCLC, 41.2%; in the experiment on SN12C renal, 42.2%; in the experiment with UO-31 renal, 54.2%; in the experiment on TK-10 renal it was 69.4%; in the experiment with ACHN renal, 42.2%. The growth in the experiment on CAKI-1 renal was 32.7%; with CCRF-CEM leukemia, 12.9%; with MOLT-4 leukemia, 13.9%; in the experiment with SR leukemia, 9.92% (active); with RPMI-8226 leukemia, 10.1%; in the experiment with OVCAR-8 ovarian, 15.5%. Moreover, the growth is 32.5% with OVCAR-5 ovarian; 69.3% in the experiment on OVCAR-4 ovarian; 31.8% in the experiment on SK-OV-3 ovarian; 20.8% with IGROV1 ovarian; -14.2% (active) in the experiment on OVCAR-3 ovarian; 30% in the experiment on HS 578T breast. Besides, in the experiment on NCI/ADR-RES ovarian, the growth is 6.38% (active).
